Inconclusive results are not listed. Active and inactive are the calls of the source. Calls follow the shape of the dose curve; as a rule, active = well fitted cell-killing curve with a large enough effect; inconclusive = small, poorly fitted or top-dose-only effect, or effect the other way; inactive = flat fitted curve, though single readings scatter.
Experiments:
Test in all cases: Primary qHTS to identify gynecologic anti-cancer compounds using libraries of approved drugs and bioactive compounds (AID 1345084); also: nearly all actives have a fitted effect of over 55% in size
CAOV3 = conditions: Gynecologic cancer cell panel viability, ATPlite luminescence, 48 h; series mostly up to 57.5 µM
In short: (§1)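 Five-point cytotoxicity, 48 h drug exposure at 37 C, 5% CO2, on cells seeded 16 h beforehand. ATP content read by ATPlite luminescence.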

CASKI = conditions: Gynecologic cancer cell panel viability, ATPlite luminescence, 48 h; series mostly up to 57.5 µM
In short: as §1

Es-2 = conditions: Gynecologic cancer cell panel viability, ATPlite luminescence, 48 h; series mostly up to 57.5 µM
In short: as §1

HeLa = conditions: Gynecologic cancer cell panel viability, ATPlite luminescence, 48 h; series mostly up to 57.5 µM
In short: as §1

Hek293T = conditions: Gynecologic cancer cell panel viability, ATPlite luminescence, 48 h, control line for the selectivity index; series mostly up to 57.5 µM
In short: as §1

JEG-3 = conditions: Gynecologic cancer cell panel viability, ATPlite luminescence, 48 h; series mostly up to 57.5 µM
In short: as §1

OV90 = conditions: Gynecologic cancer cell panel viability, ATPlite luminescence, 48 h; series mostly up to 57.5 µM
In short: as §1

PA-1 = conditions: Gynecologic cancer cell panel viability, ATPlite luminescence, 48 h; series mostly up to 57.5 µM
In short: as §1

SKOV3 = conditions: Gynecologic cancer cell panel viability, ATPlite luminescence, 48 h; series mostly up to 57.5 µM
In short: as §1

Tov-21-G = conditions: Gynecologic cancer cell panel viability, ATPlite luminescence, 48 h; series mostly up to 57.5 µM
In short: as §1

Tov112D = conditions: Gynecologic cancer cell panel viability, ATPlite luminescence, 48 h; series mostly up to 57.5 µM
In short: as §1
% is scaled to controls: 0 for no effect and ±100 for the full control effect.

O=C(OCC12OC1C=CC(OC(=O)c1ccccc1)C2O)c1ccccc1 (stereo not drawn)
inactive: Potency (CAOV3) | Potency (CASKI) | Potency (Es-2) | Potency (HeLa) | Potency (Hek293T) | Potency (JEG-3) | Potency (OV90) | Potency (PA-1) | Potency (SKOV3) | Potency (Tov-21-G) | Potency (Tov112D)

O=C(c1ccc(C#Cc2cccc(F)c2)cn1)N1CC2CC2C1 (stereo not drawn)
inactive: Potency (CAOV3) | Potency (CASKI) | Potency (Es-2) | Potency (HeLa) | Potency (Hek293T) | Potency (JEG-3) | Potency (OV90) | Potency (PA-1) | Potency (SKOV3) | Potency (Tov-21-G) | Potency (Tov112D)

CCCn1cnc2c(NCc3ccccc3)nc(N[C@H](CC)CO)nc21
inactive: Potency (CAOV3) | Potency (CASKI) | Potency (Es-2) | Potency (HeLa) | Potency (Hek293T) | Potency (JEG-3) | Potency (OV90) | Potency (PA-1) | Potency (SKOV3) | Potency (Tov-21-G) | Potency (Tov112D)

C[C@@H]1CC[C@]2(C)C(C[C@@H](O)[C@H](O)[C@]23CO3)[C@@]1(C)CCc1ccoc1 (stereo partly drawn)
inactive: Potency (CAOV3) | Potency (CASKI) | Potency (Es-2) | Potency (HeLa) | Potency (Hek293T) | Potency (JEG-3) | Potency (OV90) | Potency (PA-1) | Potency (SKOV3) | Potency (Tov-21-G) | Potency (Tov112D)

CC1[C@@H](O)[C@@H](O)C2[C@]3(C)C(C[C@H]4OC(=O)[C@H](O)[C@]1(O)[C@@]24C)C(C)(O)C[C@H](O)[C@H]3O (stereo partly drawn)
inactive: Potency (CAOV3) | Potency (CASKI) | Potency (Es-2) | Potency (HeLa) | Potency (Hek293T) | Potency (JEG-3) | Potency (OV90) | Potency (PA-1) | Potency (SKOV3) | Potency (Tov-21-G) | Potency (Tov112D)

CNC(=O)c1ccc2cc([C@@]3(O)CCn4cncc43)ccc2c1
inactive: Potency (CAOV3) | Potency (CASKI) | Potency (Es-2) | Potency (HeLa) | Potency (Hek293T) | Potency (JEG-3) | Potency (OV90) | Potency (PA-1) | Potency (SKOV3) | Potency (Tov-21-G) | Potency (Tov112D)

O=C(CCCCc1ccc2ccccc2c1)C(F)(F)F
inactive: Potency (CAOV3) | Potency (CASKI) | Potency (Es-2) | Potency (HeLa) | Potency (Hek293T) | Potency (JEG-3) | Potency (OV90) | Potency (PA-1) | Potency (SKOV3) | Potency (Tov-21-G) | Potency (Tov112D)

C/C1=C\C[C@H](O[C@@H]2O[C@H](CO)[C@@H](O)[C@H](O)[C@H]2O)/C(C)=C/[C@H]2OC(=O)[C@H](C)[C@@H]2CC1
inactive: Potency (CAOV3) | Potency (CASKI) | Potency (Es-2) | Potency (HeLa) | Potency (Hek293T) | Potency (JEG-3) | Potency (OV90) | Potency (PA-1) | Potency (SKOV3) | Potency (Tov-21-G) | Potency (Tov112D)

Cc1cc(O)c(C(C)C)cc1O[C@@H]1O[C@H](CO)[C@@H](O)[C@H](O)[C@H]1O
inactive: Potency (CAOV3) | Potency (CASKI) | Potency (Es-2) | Potency (HeLa) | Potency (Hek293T) | Potency (JEG-3) | Potency (OV90) | Potency (PA-1) | Potency (SKOV3) | Potency (Tov-21-G) | Potency (Tov112D)

c1nc(NC2CCCCCC2)c2cc(CNC[C@H]3CCCO3)sc2n1
inactive: Potency (CAOV3) | Potency (CASKI) | Potency (Es-2) | Potency (HeLa) | Potency (Hek293T) | Potency (JEG-3) | Potency (OV90) | Potency (PA-1) | Potency (SKOV3) | Potency (Tov-21-G) | Potency (Tov112D)

CC1=CC[C@]2(C(=O)O[C@@H]3O[C@H](CO[C@@H]4O[C@H](CO)[C@@H](O[C@@H]5O[C@@H](C)[C@H](O)[C@@H](O)[C@H]5O)[C@H](O)[C@H]4O)[C@@H](O)[C@H](O)[C@H]3O)CC[C@]3(C)C(CCC4[C@@]5(C)C[C@@H](O)[C@H](O)[C@@](C)(CO)C5CC[C@]43C)C2C1C (stereo partly drawn)
inactive: activity change, negative = cytotoxicity (CAOV3) 6.14% [at 11.6 µM] | activity change, negative = cytotoxicity (CASKI) 4.37% [at 11.6 µM] | activity change, negative = cytotoxicity (Es-2) 6.73% [at 11.6 µM] | activity change, negative = cytotoxicity (HeLa) 3.93% [at 11.6 µM] | activity change, negative = cytotoxicity (Hek293T) -4.38% [at 11.6 µM] | activity change, negative = cytotoxicity (JEG-3) -1.63% [at 11.6 µM] | activity change, negative = cytotoxicity (OV90) 6.64% [at 11.6 µM] | activity change, negative = cytotoxicity (PA-1) 10.1% [at 11.6 µM] | activity change, negative = cytotoxicity (SKOV3) -2.91% [at 11.6 µM] | activity change, negative = cytotoxicity (Tov-21-G) 4.72% [at 11.6 µM] | activity change, negative = cytotoxicity (Tov112D) -1.58% [at 11.6 µM]

C=C1CC[C@H]2[C@@](C)(CCC[C@@]2(C)C(=O)O)[C@@H]1CCC(C)CCO (stereo partly drawn)
inactive: Potency (CAOV3) | Potency (CASKI) | Potency (Es-2) | Potency (HeLa) | Potency (Hek293T) | Potency (JEG-3) | Potency (OV90) | Potency (PA-1) | Potency (SKOV3) | Potency (Tov-21-G) | Potency (Tov112D)

C/C(=C\CO)CC/C=C(\C)C(=O)O[C@H]1[C@H](OC2OC=C(C(=O)O)C3CCC(C)(O)C23)O[C@H](CO)[C@@H](O)[C@@H]1O (stereo partly drawn)
inactive: Potency (CAOV3) | Potency (CASKI) | Potency (Es-2) | Potency (HeLa) | Potency (Hek293T) | Potency (JEG-3) | Potency (OV90) | Potency (PA-1) | Potency (SKOV3) | Potency (Tov-21-G) | Potency (Tov112D)

— PubChem BioAssay (NCATS)
